Records with an inconclusive call do not appear. Where a call stands in place of a potency, no number is given. The source made the active and inactive calls. Unless noted, calls follow the shape of the dose curve; as a rule, active = well fitted curve in the direction sought with a large enough effect; inconclusive = small, poorly fitted or top-dose-only effect, or another doubt; inactive = no such curve, though single readings can be large; an effect the other way counts as inactive or inconclusive.
Tests used:
[1] = P-glycoprotein substrates identified in KB-3-1 adenocarcinoma cell line, qHTS therapeutic library screen (AID 1346986); also: nearly all actives have a fitted effect of over 60% in size
Procedure, shortened: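 Using luminescence to quantify ATP, parental and P-gp-overexpressing KB cells were compared after 72 h compound titration. KB-8-5-11 was also run with the P-gp inhibitor tariquidar.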

[2] = P-glycoprotein substrates identified in KB-8-5-11 adenocarcinoma cell line, qHTS therapeutic library screen (AID 1346987); also: nearly all actives have a fitted effect of over 65% in size; also: potency is read from the fitted curve at half-maximal effect
Procedure, shortened: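 Human cervical adenocarcinoma KB-8-5-11 cells, selected in colchicine to over-express P-gp and assayed without it, were exposed for 72 h to titrated compounds. An ATP-based luminescent viability signal gave AC50.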

[3] = qHTS profiling for inhibitors of Plasmodium falciparum (3D7) proliferation (AID 743322);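 also: infected erythrocytes exposed to compound for 72 h before lysis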; details: P. falciparum 3D7 proliferation; at 28.7 µM (top of the series)
Procedure, shortened: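 Parasite DNA was quantified by SYBR Green I fluorescence (ex 485, em 535 nm) after overnight lysis in saponin/Triton buffer at room temperature. Cultures at 0.3% parasitemia and 2.5% hematocrit were first exposed to compound for 72 h at 37 C; signals were normalised to artemisinin (0.29 uM) and vehicle wells.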

[4] = qHTS profiling for inhibitors of Plasmodium falciparum (DD2) proliferation (AID 743323; call rule not given here); details: lower = more inhibition; at 28.7 µM (top of the series)
Procedure, shortened: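 Parasite proliferation measured via DNA-dye fluorescence, as uninfected erythrocytes lack DNA. Cultures at 0.3% parasitemia and 2.5% hematocrit incubated 72 h with compound; signal scaled between vehicle and 0.29 uM artemisinin wells.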

[5] = qHTS profiling for inhibitors of Plasmodium falciparum (HB3) proliferation (AID 743324); details: Plasmodium falciparum HB3 blood-stage proliferation; at 28.7 µM (top of the series)
Procedure, shortened: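 SYBR Green fluorescence (485 ex/535 em) of lysed cultures, incubated overnight at room temperature in the dark, quantifies parasite DNA. Infected erythrocytes at 0.3% parasitemia and 2.5% hematocrit were exposed 72 h; values normalized to DMSO and 0.29 uM artemisinin controls.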

[6] = qHTS assay to identify small molecule inhibitors of chordoma cells - UCH-2 (AID 1259356)
[7] = qHTS assay for cell viability of the p53RE-bla HCT-116 cell line (AID 743292); also: nearly all actives have a fitted effect of over 55% in size; also: potency is read from the fitted curve at half-maximal effect
Procedure, shortened: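 Intracellular ATP of p53RE-bla HCT-116 cells measured by luciferase luminescence following 16 h compound incubation at 37 C; DMSO-only wells served as vehicle controls.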

[8] = Natriuretic polypeptide receptor (hNpr1) antagonism - Pilot counterscreen GloSensor control cell line (AID 1347045; calls by dose curve)
Procedure, shortened: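 The SNP-driven cGMP luminescence signal (50 uM, 20 min, room temperature) was measured in GloSensor HEK293 control cells. Compounds were tested as a LOPAC titration series and preincubated for 30-50 min.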

[9] = target: Atrial natriuretic peptide receptor 1 (Homo sapiens) (UniProt P16066); test: Natriuretic polypeptide receptor (hNpr1) antagonism - Pilot screen (AID 1347049; calls by dose curve;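 also: HEK293 cells with hNpr1 and GloSensor cGMP luciferase stimulated by 0.1 nM hNppA; agonist-evoked cGMP luminescence read 20 min after hNppA addition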)
Procedure, shortened: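 Cells expressing receptor plus cGMP biosensor are seeded and incubated overnight at 37C, then loaded with GloSensor reagent (2% final) at room temperature for 2 h. Library compounds go on for 30 min. A pre-read precedes agonist (hNppA, 0.1 nM final) and a 20-min readout.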

[10] = target: Atrial natriuretic peptide receptor 2 (Homo sapiens) (UniProt P20594); test: Natriuretic polypeptide receptor (hNpr2) antagonism - Pilot subtype selectivity assay (AID 1347050; calls by dose curve)
Procedure, shortened: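 Read-out: GloSensor luminescence (CCD imager), baseline vs post-stimulation. HEK293 cells expressing hNpr2; compounds pre-incubated 30-50 min at ambient temperature; hNppC 1 nM final, 20 min.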

[11] = NS1 protein of Zika virus - qHTS assay to identify small molecule inhibitors in human HEK 293 cells (AID 1347053); also: nearly all actives have a fitted effect of over 55% in size
Procedure, shortened: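 Compound-treated (1 h pre-infection) HEK 293 cells infected with ZIKV MR766, MOI = 0.5; after 24 h at 37 C, NS1 read by TR-FRET; data normalized to uninfected and infected controls.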

[12] = target: Tyrosine-protein phosphatase non-receptor type substrate 1 (Homo sapiens) + Leukocyte surface antigen CD47 (Homo sapiens) (UniProt P78324+Q08722); test: CD47-SIRPalpha protein protein interaction - LANCE assay qHTS validation (AID 1347057; active = well fitted curve in the direction sought with a large enough effect in the signal ratio, with a control signal flat, not every such curve was filed as active; the % refers to the signal ratio)
Procedure, shortened: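 Inhibition of soluble CD47/SIRPalpha ectodomain association by titrated compounds, measured as 665/615 nm time-resolved FRET ratio after sequential 30 min room-temperature incubations.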

Chain of Atrial natriuretic peptide receptor 2 (Homo sapiens) (P20594 whole entry, looked up): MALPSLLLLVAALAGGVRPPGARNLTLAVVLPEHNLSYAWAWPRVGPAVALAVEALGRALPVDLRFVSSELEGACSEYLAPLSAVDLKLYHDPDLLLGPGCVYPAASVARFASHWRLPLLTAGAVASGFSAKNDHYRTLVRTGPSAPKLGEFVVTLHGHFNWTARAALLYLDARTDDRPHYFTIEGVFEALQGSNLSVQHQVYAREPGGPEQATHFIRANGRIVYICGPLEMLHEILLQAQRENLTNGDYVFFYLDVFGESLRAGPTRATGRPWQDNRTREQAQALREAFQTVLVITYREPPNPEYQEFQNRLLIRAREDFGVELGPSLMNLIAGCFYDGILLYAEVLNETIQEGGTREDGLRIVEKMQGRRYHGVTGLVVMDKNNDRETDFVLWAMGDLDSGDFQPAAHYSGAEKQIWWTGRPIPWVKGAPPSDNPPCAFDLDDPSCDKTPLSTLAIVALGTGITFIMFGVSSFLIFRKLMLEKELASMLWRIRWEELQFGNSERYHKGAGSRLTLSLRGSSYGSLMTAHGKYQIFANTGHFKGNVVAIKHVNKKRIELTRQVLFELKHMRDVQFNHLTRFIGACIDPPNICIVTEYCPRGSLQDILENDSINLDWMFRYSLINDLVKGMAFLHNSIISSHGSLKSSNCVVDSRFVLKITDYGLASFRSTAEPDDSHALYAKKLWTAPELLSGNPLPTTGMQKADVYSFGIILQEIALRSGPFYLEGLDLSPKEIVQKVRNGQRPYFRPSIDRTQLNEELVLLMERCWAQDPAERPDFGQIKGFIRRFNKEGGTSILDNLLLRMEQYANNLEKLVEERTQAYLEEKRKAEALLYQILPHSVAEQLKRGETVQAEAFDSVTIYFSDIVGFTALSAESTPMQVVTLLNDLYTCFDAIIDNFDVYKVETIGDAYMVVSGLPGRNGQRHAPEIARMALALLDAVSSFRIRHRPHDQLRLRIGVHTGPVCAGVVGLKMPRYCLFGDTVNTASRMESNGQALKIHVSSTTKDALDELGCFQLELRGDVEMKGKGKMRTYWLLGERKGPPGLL
Chain of Atrial natriuretic peptide receptor 1 (Homo sapiens) (P16066 whole entry, looked up): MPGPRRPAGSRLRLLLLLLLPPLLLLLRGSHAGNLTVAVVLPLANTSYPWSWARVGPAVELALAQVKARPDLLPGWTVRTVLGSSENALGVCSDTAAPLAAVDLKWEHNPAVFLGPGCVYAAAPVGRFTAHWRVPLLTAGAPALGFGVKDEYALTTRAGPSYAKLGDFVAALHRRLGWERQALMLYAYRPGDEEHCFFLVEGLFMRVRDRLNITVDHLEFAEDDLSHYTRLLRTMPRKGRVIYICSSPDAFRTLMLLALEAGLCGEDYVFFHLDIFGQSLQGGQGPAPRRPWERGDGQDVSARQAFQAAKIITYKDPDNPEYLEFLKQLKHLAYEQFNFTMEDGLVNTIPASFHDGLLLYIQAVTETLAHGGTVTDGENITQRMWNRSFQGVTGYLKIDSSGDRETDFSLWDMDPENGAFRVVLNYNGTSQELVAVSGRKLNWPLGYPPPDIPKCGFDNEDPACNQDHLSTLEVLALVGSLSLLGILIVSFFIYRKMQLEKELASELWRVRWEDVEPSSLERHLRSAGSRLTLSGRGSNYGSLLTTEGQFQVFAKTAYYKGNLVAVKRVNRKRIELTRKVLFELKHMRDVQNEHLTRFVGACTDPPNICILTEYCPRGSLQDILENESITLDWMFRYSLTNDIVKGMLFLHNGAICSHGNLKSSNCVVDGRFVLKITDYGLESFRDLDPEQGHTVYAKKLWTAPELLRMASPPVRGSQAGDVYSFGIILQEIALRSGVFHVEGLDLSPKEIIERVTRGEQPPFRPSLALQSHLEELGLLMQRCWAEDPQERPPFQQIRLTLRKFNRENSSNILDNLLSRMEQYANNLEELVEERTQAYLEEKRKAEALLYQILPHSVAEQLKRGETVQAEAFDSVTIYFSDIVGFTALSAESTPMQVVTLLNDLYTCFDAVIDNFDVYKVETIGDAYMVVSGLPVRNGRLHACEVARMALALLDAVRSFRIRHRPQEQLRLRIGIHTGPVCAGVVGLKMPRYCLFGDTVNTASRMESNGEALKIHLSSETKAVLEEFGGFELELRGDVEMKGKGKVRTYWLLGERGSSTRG
Chain of Tyrosine-protein phosphatase non-receptor type substrate 1 (Homo sapiens) + Leukocyte surface antigen CD47 (Homo sapiens) (P78324 whole entry, looked up, the tested form may be a part): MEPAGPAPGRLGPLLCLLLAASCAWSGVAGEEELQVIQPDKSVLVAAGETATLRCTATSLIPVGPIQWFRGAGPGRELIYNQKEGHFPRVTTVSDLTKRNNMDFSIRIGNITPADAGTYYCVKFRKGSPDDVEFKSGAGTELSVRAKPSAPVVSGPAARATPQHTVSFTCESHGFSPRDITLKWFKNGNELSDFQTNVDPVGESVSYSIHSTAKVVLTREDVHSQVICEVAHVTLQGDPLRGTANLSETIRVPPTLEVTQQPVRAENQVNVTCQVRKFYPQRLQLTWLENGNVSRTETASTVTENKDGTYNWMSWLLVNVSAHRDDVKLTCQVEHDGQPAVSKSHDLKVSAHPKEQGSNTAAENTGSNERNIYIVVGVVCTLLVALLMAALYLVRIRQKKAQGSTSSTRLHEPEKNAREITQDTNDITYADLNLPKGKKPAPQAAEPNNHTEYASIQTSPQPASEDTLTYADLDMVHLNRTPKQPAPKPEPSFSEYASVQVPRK
Chain of Tyrosine-protein phosphatase non-receptor type substrate 1 (Homo sapiens) + Leukocyte surface antigen CD47 (Homo sapiens) (Q08722 whole entry, looked up, the tested form may be a part): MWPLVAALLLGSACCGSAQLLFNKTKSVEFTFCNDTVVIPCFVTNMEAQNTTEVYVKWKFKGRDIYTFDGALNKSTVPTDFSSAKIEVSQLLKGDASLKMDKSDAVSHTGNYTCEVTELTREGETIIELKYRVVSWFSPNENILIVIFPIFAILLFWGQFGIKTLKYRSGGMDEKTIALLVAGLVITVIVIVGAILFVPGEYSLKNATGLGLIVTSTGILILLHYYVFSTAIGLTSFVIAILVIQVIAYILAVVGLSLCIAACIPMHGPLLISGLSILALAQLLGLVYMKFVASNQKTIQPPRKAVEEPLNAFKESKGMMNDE

COC(=O)C12C(=O)C(C)(O)C(=O)C1(C)C(C)=CC1C34CCC(OC3=O)C(C)(CO)C4CCC12C (configuration not stated)
Potency [1]: inactive
Potency [2]: inactive

C=C(CO)C(=O)O[C@H]1C/C(C)=C/CC/C(CO)=C/[C@H]2OC(=O)C(=C)[C@H]12
Potency [1]: inactive
Potency [2]: inactive

C[C@@]1(C(=O)O)CC[C@]2(C)CC[C@]3(C)C4=CC(=O)c5cc(O)c(O)cc5[C@]4(C)CC[C@@]3(C)[C@@H]2C1
Potency [1]: inactive
Potency [2]: inactive

C[C@]12CC[C@@H](O)C[C@H]1CC[C@@H]1[C@@H]2CC[C@]2(C)C(=O)CC[C@@H]12
Potency [1]: inactive
Potency [2]: inactive

COCC1OC(=O)c2coc3c2C1(C)C1=C(C3=O)C2CCC(=O)C2(C)CC1O (configuration not stated)
Potency [1]: inactive

O=C(O)c1ccnc2cc(C(OCCN3CCCCC3)c3ccccc3Cl)[nH]c12 (configuration not stated)
Potency [1]: inactive
Potency [2]: inactive

CCN1C[C@]2(COC(=O)c3ccccc3N3C(=O)C[C@H](C)C3=O)CC[C@H](OC)[C@@]34[C@@H]5C[C@H]6[C@H](OC)[C@@H]5[C@](O)(C[C@@H]6OC)[C@](O)([C@@H](OC)[C@H]23)[C@@H]14
Potency [1]: inactive

C/C=C(\C)C(=O)OC1CC2C(CC=C3CC(OC4CC(OC)C(OC5CC(OC)C(OC6OC(C)C(OC7OC(CO)C(O)C(O)C7O)C(OC)C6O)C(C)O5)C(C)O4)CCC32C)C2(O)CCC(C(C)=O)C12C (configuration not stated)
outcome [1]: inactive [at 9.29 µM]
activity change, negative = cytotoxicity [2]: 9.6% [at 9.29 µM] (inactive)

C/C(=C\c1csc(C)n1)[C@@H]1C[C@@H]2O[C@]2(C)CCC[C@H](C)[C@H](O)[C@@H](C)C(=O)C(C)(C)[C@@H](O)CC(=O)O1
remaining parasite growth % (stronger effect = lower value) [3]: 11%
activity, percent of control [4]: 13%
remaining proliferation (% of control), lower = more inhibition [5]: 14.1%
Potency [6]: inactive
Potency [2]: 36.6 nM (active)

COc1cc(CCNCc2ccccc2O)c(OC)cc1C#N
Potency [1]: inactive

Cn1ncnc1COc1nn2c(-c3c(F)cccc3F)nnc2cc1C1CCC1
Potency [1]: inactive
Potency [2]: inactive

COC1CC(=O)C23C(=O)NC(CC(C)C)C2C(C)=C(C)C(OO)C3/C=C(\C)CCC(O)C1O (configuration not stated)
Potency [1]: inactive
Potency [2]: inactive

COC1=CC(=O)O[C@@H](CCc2ccccc2)C1
Potency [1]: inactive
Potency [2]: inactive

CCc1c(C(=O)C(N)=O)c2c(OCC(=O)OC)cccc2n1Cc1ccccc1
Potency [1]: inactive

Cc1cn(C[C@H](N)C(=O)O)c(=O)n(Cc2cc(-c3ccccc3)sc2C(=O)O)c1=O
Potency [1]: inactive
Potency [2]: inactive

CN1C(=O)N(c2ccc(C#N)c(C(F)(F)F)c2)C(=O)[C@]1(CO)c1ccccc1
Potency [1]: inactive
Potency [2]: inactive

CC(N)Cc1c[nH]c2ccccc12 (configuration not stated)
Potency [1]: inactive
Potency [2]: inactive

COC(=O)C1(C)CCC(O)C2(C)c3cc(O)c(C(C)C)cc3C(O)C(OC(C)=O)C12 (configuration not stated)
Potency [1]: inactive
Potency [2]: inactive

COC1=CC(=O)O[C@@H](/C=C/c2ccccc2)C1
Potency [7]: inactive

C/C(O)=C(\C#N)C(=O)Nc1cc(Br)ccc1Br
Potency [8]: inactive
Potency [9]: inactive
Potency [10]: inactive

CN1[C@H]2C[C@H](OC(=O)[C@H](CO)c3ccccc3)C[C@@H]1[C@@H](O)C2
Potency [2]: inactive

ClC=C(Cl)Cl
Potency [7]: inactive
Potency [2]: inactive

Clc1ccc(OCC2=NCCN2)cc1Cl
Potency [2]: inactive

O=C(O)C(Cl)(Cl)Cl
Potency [7]: inactive
Potency [2]: inactive

O=C1C2CC=CCC2C(=O)N1SC(Cl)(Cl)Cl (configuration not stated)
Potency [7]: inactive

COC1CC(O[C@H]2CC[C@]3(C=O)C4CC[C@]5(C)[C@@H](C6=CC(=O)OC6)CC[C@]5(O)[C@@H]4CC[C@]3(O)C2)OC(C)C1O[C@@H]1O[C@H](CO)[C@@H](O)[C@H](O)[C@H]1O (some centres not stated)
Potency [2]: 153 nM (active)

C[C@H]1CC[C@@H]2[C@@H](C)[C@H]3[C@H](C[C@H]4[C@@H]5CC=C6CC(O[C@@H]7O[C@H](CO)[C@H](O)[C@H](O[C@@H]8O[C@H](CO)[C@@H](O)[C@H](O)[C@H]8O)[C@H]7O[C@H]7O[C@@H](C)[C@H](O)[C@@H](O)[C@H]7O)CC[C@]6(C)[C@H]5CC[C@]34C)N2C1 (some centres not stated)
Potency [7]: 70800 nM (active)

COc1ccc(CNC(=O)/C=C/c2ccc3[nH]cc(CCN(C)C)c3c2)cc1
Potency [8]: inactive
Potency [9]: inactive
Potency [10]: inactive
outcome [11]: inactive
Potency [12]: inactive

COC1C(O)C(OC2CCC3(C=O)C(CCC4C3CCC3(C)C(C5=CC(=O)OC5)CCC43O)C2)OC(C)C1OC1OC(CO)C(O)C(O)C1O (configuration not stated)
Potency [2]: 432 nM (active)

COC(=O)[C@@]12C(=O)C(C)C(=O)[C@]1(C)C(C)=C[C@H]1[C@]3(C=O)CC[C@H](OC(C)=O)C(C)(C)[C@H]3CC[C@@]12C (some centres not stated)
Potency [2]: inactive

COC1CC(OC2CCC3(C)C(CCC4C3CCC3(C)C(C5=CC(=O)OC5)C(OC(C)=O)CC43O)C2)OC(C)C1OC1OC(CO)C(O)C(O)C1O (configuration not stated)
Potency [2]: 685 nM (active)

CC(C)=C1CC[C@]23CO[C@H](C2)[C@@](O)(C(=O)O)CCC13 (some centres not stated)
Potency [2]: inactive

C[C@@](O)(COc1ccc(C#N)cc1)C(=O)Nc1ccc(C#N)c(C(F)(F)F)c1
Potency [2]: inactive

Cc1cccc(NC(=O)N[C@@H]2N=C(c3ccccc3)c3ccccc3N(C)C2=O)c1
Potency [2]: inactive

CCCCCCCCOC(=O)c1ccccc1C(=O)OCCCCCCCC
Potency [7]: inactive
Potency [2]: inactive

C=C1[C@@H]2CC[C@@]3(C)[C@H](c4ccoc4)OC(=O)C[C@]13O[C@H]1CC(=O)C(C)(C)[C@H](C(OC(C)=O)C(=O)OC)[C@]12C (some centres not stated)
Potency [2]: inactive

Reference: PubChem BioAssay (NCATS)
